Compound activity deposited in PubChem BioAssay by National Center for Advancing Translational Sciences (NCATS).
Most compounds without a hit are left out; they make up all but 0.95% or so of the library.
A647 fluor: compound fluoresces in the A647 spectral region; Compound fluorescence, A647 channel (570/671 nm), Tris buffer; max dye-equivalent concentration, M; 59,000 tested, under 10 active; AID 592;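 also: values scaled relative to a standard on each plate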
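Compounds pinned into 100 mM Tris pH 8.0, 15 min at room temperature, then read with 570 nm excitation/671 nm emission filters. Fluorescence normalized to an on-plate six-point Alexa 647 standard curve, giving dye-equivalent concentration per compound concentration.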
Fluorescein autfl: compound fluoresces in the fluorescein spectral region; Compound autofluorescence, 480/540 nm, fluorescein-equivalent; active compounds read high; max fluorescein-equivalent concentration, M; 59,000 tested, 0.91% active; in the data active = max fluorescein-equivalent concentration above about 10 nM; inconclusive = between about 1.1 nM and that limit
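Read-out is intrinsic compound fluorescence at 480/540 nm (excitation/emission), expressed as dye-equivalent concentration using a fluorescein standard series run on every plate. Compounds sat 15 min at room temperature in 100 mM Tris, pH 8.0.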
A488 fluor: compound autofluorescence in A488 spectral region; compound autofluorescence, A488 spectral region, dye equivalency; Compound Type: qHTS ECL - MLSMR; max dye equivalency, M; 59,000 tested, 0.1% active; AID 591
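Compound autofluorescence was read in 100 mM Tris pH 8.0 after 15 min at room temperature, ex 480 nm/em 540 nm. Intensities were converted to A488 dye-equivalent concentration using an on-plate six-point A488 standard curve.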
Resorufin fluor: resorufin region autofluorescence | Compound fluorescence, resorufin region 547/598 nm, buffer; active compounds read high | max dye-equivalent concentration, M | 59,000 tested, 0.04% active | AID 588
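Tris 100 mM pH 8.0; compound added, 15 min RT; CCD imager read, ex 547 nm/em 598 nm; signal normalized to resorufin standard curve (six concentrations per plate) as dye-equivalent concentration.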
Rhodamine autofl: compound fluoresces in the rhodamine spectral region; Rhodamine-region fluorescence, 547/598 nm, Tris buffer; active compounds read high; max dye-equivalent concentration, M; 59,000 tested, 0.05% active; AID 594; in the data active = max dye-equivalent concentration above about 11 nM; inconclusive = between about 1.1 nM and that limit
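Compound fluorescence in 100 mM Tris, pH 8.0, read after 15 min at room temperature with 547 nm excitation and 598 nm emission. Output is dye-equivalent concentration from an on-plate rhodamine standard series.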
Texas Red fluor: compound fluoresces in the Texas Red spectral region | 59,000 tested, 0.06% active | max dye-equivalent concentration, M | Compound fluorescence, Texas Red channel, 547/618 nm; active compounds read high; in the data active = max dye-equivalent concentration above about 10 nM; inconclusive = between about 1.1 nM and that limit
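Compound titrations in 100 mM Tris pH 8.0 were incubated 15 min at room temperature and read at 547 nm excitation / 618 nm emission. Texas Red six-point standard curve on each plate converted fluorescence to dye-equivalent concentration.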
An asterisk follows results filed as active; i = inactive; u = inconclusive. Unless noted, no rule for the calls is given here.

SMILES	A647 fluor	Fluorescein autfl	A488 fluor	Resorufin fluor	Rhodamine autofl	Texas Red fluor
COc1ccc(S(=O)(=O)NCCC(=O)NC2CCCCCCC2)cc1	1e-09	i	i	i	i	i
COc1cc(N2C(=O)NC3CC2(C)Oc2ccccc23)cc(OC)c1OC (centres undefined)	4.2e-08	i	i	i	i	i
Cc1ccc(-n2nc(-c3cccs3)cc2C(=O)NCC2CCCO2)c(C)c1 (centres undefined)	1.1e-08	u	i	i	i	i
CC(C)OCCCn1c(=S)[nH]c2ccc(N3CCOCC3)cc2c1=O	2.1e-08	u	i	i	i	i
Cn1c(CN2CCC(C(N)=O)CC2)c(C#N)c2ccccc21	6.4e-08	u	i	i	i	u
Nc1n[nH]c2ccccc12	4.4e-08	u	i	1.1e-08M*	1.5e-08M*	2.9e-08M*
Cn1cc[nH]c1=S	1.8e-08	2.2e-08M*	i	i	i	i
CCn1c(CSc2nnc3ccccn23)nc2cc(C(=O)O)ccc21	6.6e-08	1.4e-08M*	i	4.7e-08M*	7.1e-08M*	1.1e-07M*
COc1cccc2cc(C(=O)N3CCc4ccccc43)c(=O)oc12	1.2e-08	i	i	i	i	i
COc1ccc(C2=CC(c3ccc(Cl)cc3)n3cnnc3N2)cc1OC (centres undefined)	6.2e-08	3.5e-08M*	u	i	i	i
Cc1cccc(OCC(=O)NCC(=O)n2nc(C)cc2C)c1	7.9e-08	1.2e-08M*	i	i	i	i
COc1ccc(N(C)S(=O)(=O)c2ccc3c(c2)CCC(=O)N3)cc1	3.1e-09	i	i	i	i	i
CCc1cc2c(=O)c(-c3nc4ccccc4[nH]3)coc2cc1OC(=O)N1CCOCC1	1e-09	1.1e-08M*	i	i	i	i
Cn1c(=O)cc(OCCCC(=O)Nc2cccnc2)c2ccccc21	2.4e-08	u	i	i	i	i
COC(=O)c1ccc(C2/C(=C(/O)c3ccc(OC)cc3)C(=O)C(=O)N2c2cc(C)on2)cc1 (centres undefined)	2.7e-09	1e-08M*	i	i	i	i
Cc1cc(=O)[nH]c(SCCOc2ccc3c(c2)CCC3)n1	1e-09	i	i	i	i	i
COc1ccc(CNc2ncnc3ccc(-c4ccc(C(=O)N(C)C)cc4)cc23)c(OC)c1	1e-09	i	i	i	i	i
C[C@@H]1C[C@@H]2[C@H]3CCC4=CC(=O)C=C[C@]4(C)[C@]3(Cl)[C@@H](O)C[C@@]2(C)[C@@]1(O)C(=O)CO	5.2e-08	u	i	i	i	i
Cc1cccc(-c2c3c(=O)n(C)c(=O)n(C)c3c3cccnn23)c1	1e-09	1.1e-08M*	i	i	i	i
CCN1C(=S)SC(=O)C1=C1C=C(C)N(CCOC)C(C)=C1	1e-09	1.1e-08M*	i	i	i	i
Cc1ccc2[nH]c3c(c2c1)CN(C(=O)CN1CCN(c2ccccn2)CC1)CC3	3.9e-08	1.8e-08M*	i	i	i	i
CC(=Nc1ccc(O)cc1)c1sc2ccccc2c1O	4.7e-09	1e-07M*	u	i	i	u
COCCn1c(=O)c(CCc2ccccc2)nc2cnc(Oc3ccc(OC)cc3)nc21	1e-09	i	i	i	i	i
N#CC1=C(N)N(c2ccccc2)C2=C(C(=O)CCC2)C1c1ccsc1 (centres undefined)	2.9e-09	i	i	i	i	i
Cc1ccc(C2NC(=O)c3c(sc4c3CCN(C)C4)N2)s1 (centres undefined)	4.5e-08	1.6e-08M*	i	i	i	i
SMILES	A647 fluor	Fluorescein autfl	A488 fluor	Resorufin fluor	Rhodamine autofl	Texas Red fluor
Cc1ccnn2c(-c3ccccc3)c3c(=O)n(C)c(=O)n(C)c3c12	9.5e-09	1.2e-08M*	i	i	i	i
CCN(CC)CCCn1c(=S)[nH]c2ccccc2c1=O	1.5e-09	i	i	i	i	i
O=c1c2ccccc2c(/C=N/n2cnnc2)c(O)n1-c1ccccc1F	2.8e-09	1.3e-08M*	i	i	i	i
Cn1c(=O)[nH]c(=O)c2c1nc(NCc1ccccc1)n2CC(O)c1ccccc1 (centres undefined)	1e-09	3.6e-08M*	u	i	i	i
CN1CC=C2C(C#N)=C(N)C(C#N)(C#N)C(Cc3ccccc3)C2C1 (centres undefined)	2e-09	3.7e-08M*	u	i	i	u
CCOC(=O)N1CCc2c(sc3c2C(=O)NC(c2ccc(-c4ccc(Cl)cc4)o2)N3)C1 (centres undefined)	1e-09	i	i	i	i	i
COCCn1c(=O)c(-c2ccc(OC)cc2)nc2cnc(Nc3ccccc3)nc21	1e-09	2.4e-08M*	i	i	i	i
N#C[C@@H]1[C@@H]2C(=O)N(c3ccc4c(c3)OCCO4)C(=O)[C@@H]2C2c3ccccc3C=CN21 (some centres undefined)	3.9e-08	1.3e-08M*	i	u	u	u
COc1cccc(C2=CC(c3ccc(C)cc3)n3ncnc3N2)c1 (centres undefined)	6.2e-09	1e-08M*	i	i	i	u
CCC1=C/C(=C/N(C)c2ccccc2)C(=O)S1	5.2e-08	1.5e-08M*	i	i	i	i
O=c1oc2c3c4c(cc2c(C(F)(F)F)c1CCN1CCOCC1)CCCN4CCC3	1e-09	4.6e-08M*	u	i	i	u
O=[N+]([O-])c1ccc2ncccc2c1CCc1c([N+](=O)[O-])ccc2ncccc12	1e-09	1.1e-08M*	i	i	i	i
Cn1c(SCC(=O)N2CCCc3ccccc32)nnc1-c1cccs1	2.1e-09	i	i	i	i	i
CN(C)c1ncc2nc(-c3ccc(Cl)cc3)c(=O)n(C[C@H]3CCCO3)c2n1	2.7e-09	i	i	i	i	i
CCN(CC)CC[n+]1ccc2c(C)c3[nH]c4ccccc4c3c(C)c2c1	4e-08	1.7e-08M*	i	i	i	i
CC(C)OC(=O)c1nn2c(C(F)(F)F)cc(-c3ccc(Br)o3)nc2c1Br	5.3e-08	1.6e-08M*	i	i	i	i
Cn1c(CNC(=O)Nc2cccc(Cl)c2)nnc1SCc1ccccc1	4.9e-09	u	i	i	i	u
CC(C)n1c(SC2C(=O)CC(C)(C)CC2=O)nc2c1c(=O)n(C)c(=O)n2C	1e-09	i	i	i	i	i
